For 40 molecules, Potency results are on record in PubChem BioAssay (NCATS).

Records with an inconclusive call do not appear. A call without a number means that no potency is given here. Activity calls are given as the source filed them. The call rests on the fitted dose curve.

This experiment deals with Thyroid hormone receptor beta (Homo sapiens) (UniProt P10828). Kind of experiment: qHTS assay for small molecule agonists of thyroid hormone receptor beta signaling (AID 588545). Conditions: TR-UAS-bla GripTite HEK 293, beta-lactamase ratio, agonist mode, 18 h; series mostly up to 76.7 µM. From the text: NIH Chemical Genomics Center [NCGC]
Sequence of Thyroid hormone receptor beta (Homo sapiens) (P10828 whole entry, looked up): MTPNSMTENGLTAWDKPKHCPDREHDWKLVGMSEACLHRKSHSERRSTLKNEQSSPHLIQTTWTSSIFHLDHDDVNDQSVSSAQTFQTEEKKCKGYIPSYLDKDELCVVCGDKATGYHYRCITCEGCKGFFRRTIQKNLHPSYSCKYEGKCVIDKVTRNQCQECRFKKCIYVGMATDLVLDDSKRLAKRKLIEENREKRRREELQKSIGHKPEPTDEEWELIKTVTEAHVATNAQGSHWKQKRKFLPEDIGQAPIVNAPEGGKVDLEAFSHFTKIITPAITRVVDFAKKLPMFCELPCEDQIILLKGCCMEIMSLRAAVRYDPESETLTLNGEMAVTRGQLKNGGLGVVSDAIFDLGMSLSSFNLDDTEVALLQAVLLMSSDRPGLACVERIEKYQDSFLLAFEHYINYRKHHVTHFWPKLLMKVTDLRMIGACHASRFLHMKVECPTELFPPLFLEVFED
U.S. Environmental Protection Agency [EPA]
National Institutes of Environmental Health Sciences [NIEHS]
National Toxicology Program [NTP]
Thyroid hormone receptor (TR) belongs to nuclear hormone receptor superfamily. There are two subtypes for TR: TR-alpha and TR-beta. TR-beta plays a major role in regulating plasma cholesterol levels and it mediates the biological activities of thyroid hormone. Screening environmental chemicals on TR-beta signaling will provide important information for the mechanism of compound action.
NCGC Assay Protocol Summary
Using a beta-lactamase reporter-gene under control of the TR response element, a cell-based assay [GeneBLAzer TR-UAS-bla-GripTite assay developed by Invitrogen] was used to measure TR-beta signaling in agonist mode. TR-UAS-bla-GripTite HEK 293 cells were used with assay medium containing 2% charcoal/dextran FBS, 0.1 mM NEAA and 1 mM sodium pyruvate. The assay was performed in clear bottom black Greiner 1536-well plates. T3 was used as a positive control in the screen. Library compounds were measured for their ability to stimulate the reporter gene activity. Compounds were screened in a titration series in 1536-well format. The fluorescence intensity (405 nm excitation, 460/530 nm emission) was measured using an EnVision plate reader. Data was normalized relative to T3 control (10 nM, 100%), and DMSO only wells (basal, 0%). Concentration-response titration points for each compound were fitted to the Hill equation yielding concentrations of half-maximal stimulation (EC50) and maximal response (efficacy) values.
qHTS protocol for TR-beta beta-lactamase assay in agonist mode
[Step] [Parameter] [Value] [Description]
1. Reagent; 6 uL; 2500 cells/well
2. Incubation; 37 C for 4 hrs
- Dose response; start 3.8 uM, 1:3 dilutions, duplicates in first column
- Two columns of each 10 and 0.4 nM (finals) concentrations.
5. Incubation; 37 C for 18 hrs
6. Detection reagent; 1 uL of CCF4-dye
7. Incubation; RT for 2 hrs
8. Detection; Fluorescence; Envision plate reader
Turning to `O=C(NC(=O)c1c(F)cccc1F)Nc1cc(Cl)c(OC(F)(F)C(F)C(F)(F)F)c(Cl)c1F` (stereo not given), the Potency entry is “inactive”.

Turning to `CNC(=O)O/N=C(\SC)C(=O)N(C)C`, the Potency entry was “inactive”.

On to `O=c1[nH]c2ccccc2c(=O)o1`, for which the Potency entry was “inactive”. For `CC1CCCCC1NC(=O)Nc1ccccc1` (stereo not given), the Potency entry was “inactive”. On to `N#CC(CCc1ccc(Cl)cc1)(Cn1cncn1)c1ccccc1` (stereo not given), for which the Potency entry is “inactive”. `CCOP(=O)(NC(C)C)Oc1ccc(S(C)(=O)=O)c(C)c1` (stereo not given): the Potency entry was “inactive”. To `CCCCN(CC)c1c([N+](=O)[O-])cc(C(F)(F)F)cc1[N+](=O)[O-]` belongs “inactive”. With `CCCCOC(=O)[C@@H](C)Oc1ccc(Oc2ccc(C#N)cc2F)cc1`, the Potency result was “inactive”.

For `CCNc1nc(NC(C)(C)C)nc(SC)n1`, the Potency entry is “inactive”. To `Nc1ccccc1C(=O)OCCc1ccccc1` belongs “inactive”; to `O=C(O)C1(O)c2ccccc2-c2ccc(Cl)cc21` (stereo not given), “inactive”. The result for `CCOc1cc(Oc2ccc(C(F)(F)F)cc2Cl)ccc1[N+](=O)[O-]` reads “inactive”; that for `COP(=O)(OC)Oc1nc(Cl)c(Cl)cc1Cl`, “inactive”; that for `O=C/C(Cl)=C(/Cl)C(=O)O`, “inactive”.

Turning to `CCOC(=O)C(Cl)Cc1cc(-n2nc(C)n(C(F)F)c2=O)c(F)cc1Cl` (stereo not given), the Potency entry is “inactive”.

As to `CC(C)C(C(=O)OC(C#N)c1cccc(Oc2ccccc2)c1)c1ccc(Cl)cc1` (stereo not given), the Potency result was “inactive”. Take `CCC[CH2][Sn]([Cl])([Cl])[CH2]CCC`: the Potency entry is “inactive”.

For `CCOP(=O)(OCC)OP(=O)(OCC)OCC`, the Potency entry is “inactive”. To `COc1ccc(/C(=C/C(=O)N2CCOCC2)c2ccc(Cl)cc2)cc1OC` belongs “inactive”; to `CC(C)[C@@H](Nc1ccc(C(F)(F)F)cc1Cl)C(=O)OC(C#N)c1cccc(Oc2ccccc2)c1` (stereo not given in full), “inactive”. The result for `CCCCCCCCCCCCC1=C(OC(C)=O)C(=O)c2ccccc2C1=O` reads “inactive”; that for `C=CC(=O)OCCCCCC(C)C`, “inactive”; that for `Clc1ccc([C@@]2(Cn3cncn3)C[C@H](Br)CO2)c(Cl)c1`, “inactive”. The result for `CCC[CH2][Sn](=[O])[CH2]CCC` reads “inactive”. In the case of `CCSCCSP(=O)(OC)OC`, the Potency result is “inactive”.

In the case of `c1ccc2cc3c(cc2c1)-c1cccc2cccc-3c12`, the Potency was 7.94 µM (active). The result for `CC(C)(C)[C@@H](O)/C(=C\c1ccc(Cl)cc1Cl)n1cncn1` reads “inactive”; that for `COc1nn(C(=O)NS(=O)(=O)c2ccccc2OC(F)(F)F)c(=O)n1C`, “inactive”; that for `ClCc1ccccc1Cl`, “inactive”. The result for `CCCN(CCOc1c(Cl)cc(Cl)cc1Cl)C(=O)n1ccnc1` reads “inactive”; that for `O=[N+]([O-])Nc1nccn1Cc1ccc(Cl)nc1`, “inactive”. To `Fc1ccc(Oc2ccnc3cc(Cl)cc(Cl)c23)cc1` belongs “inactive”. As for `O=C(O)c1c(Cl)ccc2cc(Cl)cnc12`, the Potency result is “inactive”. The result for `O=S(=O)(c1ccc(O)cc1)c1ccc(O)cc1` reads “inactive”; that for `COC(=O)/C=C(\C)OP(=O)(OC)OC`, “inactive”; that for `CC1(C(=O)Nc2ccc(O)c(Cl)c2Cl)CCCCC1`, “inactive”. To `CCOP(=O)(OCC)Oc1ccc([N+](=O)[O-])cc1` belongs “inactive”; to `CCOP(=S)(OCC)Oc1cnc2ccccc2n1`, “inactive”; to `COP(=S)(OC)Oc1c(Cl)cc(C)cc1Cl`, “inactive”. To `COc1cnc(OC)n2nc(NS(=O)(=O)c3c(OCC(F)F)cccc3C(F)(F)F)nc12` belongs “inactive”.
